This is a sample that favours compounds with a hit; in the whole collection about 1.5% have one here.
TMEM16A act: mouse TMEM16A channel activation, primary screen | Q8BHY3 | HEK293 TMEM16A/YFP-H148Q/I152L, iodide quench fluorescence; stronger effect = lower value | B-score at 10 µM | actives 0.3% (n = 340,000) | AID 623877;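 active means fluorescence-ratio B-score plate-corrected deviation score at least 3 library SD below zero, with starting fluorescence score within 5 deviations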;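 further: channel opened by trigger with iodide after compound preincubation; score built on the fluorescence ratio of max minus min over baseline; more negative score means more quench and so TMEM16A activation or potentiation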
Target sequence (Q8BHY3 whole entry, looked up): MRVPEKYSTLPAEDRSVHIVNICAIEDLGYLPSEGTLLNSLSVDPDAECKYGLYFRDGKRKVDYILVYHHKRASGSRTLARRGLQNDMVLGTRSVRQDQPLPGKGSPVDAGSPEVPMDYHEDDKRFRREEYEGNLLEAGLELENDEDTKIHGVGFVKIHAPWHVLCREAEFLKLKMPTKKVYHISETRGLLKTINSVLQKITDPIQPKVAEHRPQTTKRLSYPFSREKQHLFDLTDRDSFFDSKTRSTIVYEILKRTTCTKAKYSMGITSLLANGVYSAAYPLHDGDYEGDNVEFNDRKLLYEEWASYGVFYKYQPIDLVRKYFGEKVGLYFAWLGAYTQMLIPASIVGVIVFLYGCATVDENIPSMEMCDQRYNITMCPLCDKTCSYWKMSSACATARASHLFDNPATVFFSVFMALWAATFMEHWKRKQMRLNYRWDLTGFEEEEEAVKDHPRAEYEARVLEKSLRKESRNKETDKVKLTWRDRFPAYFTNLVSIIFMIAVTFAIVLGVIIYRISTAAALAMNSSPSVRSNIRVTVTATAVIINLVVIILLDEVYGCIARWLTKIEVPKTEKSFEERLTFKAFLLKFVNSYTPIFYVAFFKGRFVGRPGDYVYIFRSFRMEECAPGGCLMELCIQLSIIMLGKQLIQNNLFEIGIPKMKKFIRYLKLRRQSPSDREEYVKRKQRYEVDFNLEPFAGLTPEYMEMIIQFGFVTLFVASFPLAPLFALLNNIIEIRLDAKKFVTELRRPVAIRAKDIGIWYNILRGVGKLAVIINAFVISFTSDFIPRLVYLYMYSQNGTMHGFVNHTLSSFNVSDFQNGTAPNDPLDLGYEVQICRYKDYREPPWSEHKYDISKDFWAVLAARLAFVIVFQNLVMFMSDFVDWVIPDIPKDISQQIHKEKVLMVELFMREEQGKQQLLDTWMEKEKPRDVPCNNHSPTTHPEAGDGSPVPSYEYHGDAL
ABCB6 inh MLPCN: blocks the human ABCB6 transporter | K562-ABCB6 porphyrin accumulation, flow cytometry, 1 h; stronger effect = lower value | fluorescence ratio to DMSO, % at 10 µM | actives 0.19% (n = 360,000);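 active means fluorescence ratio to DMSO below 75%, the collection mean minus 3 SD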;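 further: signal is porphyrin accumulated inside mitochondria; 100% equals median channel fluorescence of DMSO control wells; lower ratio means ABCB6 inhibition with less porphyrin fluorescence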
ANO1 block: mouse TMEM16A channel inhibition, primary screen; Q8BHY3; HEK293 TMEM16A/YFP iodide influx fluorescence, ionomycin; normalized B-score (activity score, 25-100; higher = stronger inhibition) at 10 µM; actives 1.2% (n = 310,000); AID 588511;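 active means ratio plate-corrected score three or more library SD toward inhibition, starting fluorescence score within five deviations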;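 further: score derived from kinetic fluorescence span divided by baseline fluorescence per well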
DAGLB inhibitor: diacylglycerol lipase beta (human) inhibition | Q8NCG7 | HEK293T DAGLB membrane lysate, EnzChek fluorogenic substrate | inhibition, % at 5.17 µM | actives 0.059% (n = 340,000) | AID 504411; in the data active means inhibition above about 34%;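 further: 0% = enzyme with vehicle and 100% = wells lacking enzyme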
hiPSC survival: enhancers of human iPSC single-cell survival | hiPSC single-cell survival, ATPlite luminescence; 100% = ROCK inhibitor wells, 0% = DMSO | survival enhancement, % at 20 µM | actives 0.044% (n = 360,000) | AID 602274; in the data active means survival enhancement above about 18%;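 further: cells exposed to compounds for 16 hours before the ATP read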
TMEM16A reconf: TMEM16A (mouse) chloride channel inhibition, re-confirmation | AID 652189 | actives 39% (n = 2,300) | HEK293 TMEM16A/YFP-H148Q, iodide quench fluorescence; ionomycin added to raise cell calcium | shares compounds with ANO1 block | inhibition, % at 10 µM;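 active means mean duplicate percent inhibition, scaled so buffer wells are 0 and the reference blocker 100, over three buffer SD above buffer mean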
TMEM16A Ca cntr: calcium mobilization counter-screen hit for TMEM16A inhibitor series. calcium response (% of ionomycin), % at 10 µM. shares compounds with ANO1 block. TMEM16A/YFP HEK293, Fluo4 calcium mobilization. actives 2% (n = 2,300);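 active means duplicate-averaged calcium signal over 20% of the ionomycin maximum, relative to buffer baseline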;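 further: each well's signal is peak minus trough fluorescence divided by its pre-addition baseline; 0% = buffer wells and 100% = ionomycin wells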
Parental YFP cnt: acts in parental YFP-HEK293 cells lacking TMEM16A, counter-screen; shares compounds with ANO1 block; iodide YFP quench, ionomycin; YFP ratio F(max-min)/F0 at 10 µM; 2,300 tested, under 10 active; AID 652233;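 active means yellow fluorescent protein signal ratio exceeding the buffer control mean by over 5 SD of those controls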;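 further: ratio is mean of duplicate wells from kinetic YFP trace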
ClC-1 rat inh: rat ClC-1 inhibition, TMEM16A specificity screen; shares compounds with ANO1 block; 2,300 tested, under 10 active; CHO ClC-1-YFP, iodide influx fluorescence quench; iodide control reads 0, buffer control 100; AID 652236; ratio percent, % at 10 µM;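 active means duplicate-mean ratio percent above the mean of iodide-only control wells, which defines zero, plus 5 of their SD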;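 further: higher percent means stronger block of ClC-1 iodide influx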
* marks the source's active call; other numbers are inactive results; i = inactive; x = no result given; ! = a repeat was not active.

SMILES	TMEM16A act	ABCB6 inh MLPCN	ANO1 block	DAGLB inhibitor	hiPSC survival	TMEM16A reconf	TMEM16A Ca cntr	Parental YFP cnt	ClC-1 rat inh
Cc1ccc(C(=O)c2c[nH]c(C(=O)NCCCN3CCOCC3)c2)cc1	i	102	i	-2	2	x	x	x	x
Cc1ccc(C2=NC(C(F)(F)F)(C(F)(F)F)c3c(n(-c4ccc(F)cc4)c(=O)[nH]c3=O)N2)cc1	i	102	i	1	0	x	x	x	x
CNC(=S)N(Cc1ccc(OC)cc1)C1CC(=O)N(c2ccc(Cl)cc2)C1=O (stereo unspecified)	i	96	i	-2	2	28%*	i	-0.96	-4
O=S(=O)(NC1CCCCC1Nc1ccc(Cl)cc1)c1ccccc1 (stereo unspecified)	i	96	25*	-6	2	i	i	-1.1	-10
CCOc1ccccc1C(=O)N[C@H](C(=O)Nc1ccc(OC)c(S(=O)(=O)N2CCOCC2)c1)C(C)C	i	94	i	2	0	x	x	x	x
Cc1cc(S(=O)(=O)Nc2ccc3cn[nH]c3c2)c(C)cc1Cl	i	95	25*	-1	1	16%*	i	-0.96	-12
CCN(CC)c1ccc(NC(=O)CCCCCN2C(=O)c3ccccc3C2=O)cc1	i	98	25*	2	2	i	i	-0.9	-6
CS(=O)(=O)Nc1ccc2c(c1)[C@@H]1C[C@@H](CC(=O)NCc3cccnc3)O[C@H](CO)[C@@H]1O2	x	92	x	0	11	x	x	x	x
Cc1csc(NC(=O)CSC2=NS(=O)(=O)c3ccccc3N2)n1	i	101	i	-1	0	x	x	x	x
CCCCOC(=O)c1ccc(NC(=O)COC(=O)C2CSC3(C)CCC(=O)N23)cc1 (stereo unspecified)	i	99	25*	-5	0	30%*	i	-0.95	-4
CCOc1ccc(OCc2ccc(C(=O)OCc3ccccn3)o2)cc1	i	90	100*	-2	-3	i	i	-1	-4
O=C(NC1(C(F)(F)F)Oc2ccccc2O1)N1CCCC1	i	93	100*	-2	-3	i	i	-1	4
O=C(c1ccc(F)cc1)N1CCC(c2ccccc2)C1 (stereo unspecified)	i	106	i	-6	0	i	i	-0.82	-17
O=C(OCC(=O)N1CCc2ccccc21)c1c2c(nc3ccccc13)CCCCC2	i	94	100*	-7	2	i	i	-1.2	-13
CC(C)(C)C(=O)NC(NC(=S)Nc1sc2c(c1C#N)CCCC2)C(Cl)(Cl)Cl (stereo unspecified)	i	103	100*	1	6	34%*	i	-1.2	-10
Cc1cccc(N2CCN(C(=O)Cc3ccc(Br)cc3)CC2)c1C	i	102	100*	-19	2	i	i	-1	-12
FC(F)C(F)(F)c1cc(-c2ccc(Cl)cc2)n[nH]1	i	94	100*	x	0	97%*	i	-0.94	-28
CCc1ccc(CCC(=O)Nc2ccc(C(C)=O)cc2)o1	i	96	i	-1	0	x	x	x	x
COc1ccc(NC(=O)C2Cc3c(-c4cccc(C(C)=O)c4)ccnc3O2)cc1OC (stereo unspecified)	x	90	x	x	0	x	x	x	x
COc1ccc(Cn2cccc(NC(=O)Nc3ccc(F)cc3)c2=O)cc1	i	92	i	0	-1	x	x	x	x
Cc1c(Cc2ccc3c(c2)OCO3)sc(NC(=O)c2ccccc2)c1C(N)=O	i	100	i	-1	4	i	i	-1.1	0
COc1ccc(N2CCN(CC(=O)NCc3ccc(Cl)cc3)CC2)cc1	i	94	i	0	0	x	x	x	x
CCC(C)N1C(=O)c2ccccc2C1C(=O)NC1CCCCCC1 (stereo unspecified)	i	100	25*	0	1	i	i	-1.1	-17
O=C(CCC(=O)N1CCCC1)Nc1nnc(C2CCCCC2)s1	i	93	i	2	0	x	x	x	x
CC(C)Cn1c(N)c(C(=O)COC(=O)c2cc(C3CC3)nc3ccccc23)c(=O)n(C)c1=O	x	x	25*	x	x	i	i	-1.1	-11
SMILES	TMEM16A act	ABCB6 inh MLPCN	ANO1 block	DAGLB inhibitor	hiPSC survival	TMEM16A reconf	TMEM16A Ca cntr	Parental YFP cnt	ClC-1 rat inh
O=C(NC1CCCC1)c1cc(COc2ccc3ncccc3c2)on1	i	94	25*	1	0	i	i	-1.1	-22
CC1(c2nc3ccccc3[nH]2)CCCC2=Nc3ccccc3CN21 (stereo unspecified)	x	92	x	x	-1	x	x	x	x
COC(=O)c1ccc(NC(=O)CCN2CCCCC2)cc1	i	103	25*!	1	-3	i	i	-0.89	-22
Cc1ccc(C(=O)OCC(=O)NCc2ccccc2)cc1S(=O)(=O)N1CCCCC1	i	96	x	-3	1	x	x	x	x
COc1cc(-c2coc3c(C(=O)NCc4ccccc4)cccc23)ccc1O	x	98	x	x	-2	x	x	x	x
Cc1ccc(S(=O)(=O)N(Cc2ccccc2)Cc2ccco2)cc1	i	89	100*	-15	-1	28%*	i	-1	-8
COc1ccc([C@@H]2CC=C(C(=O)O)[C@H](c3ccc(F)cc3)N2S(=O)(=O)c2ccc(C)cc2)cc1OC	i	99	i	3	1	x	x	x	x
COc1ccc(NC(=O)Nc2c[nH]c(=O)[nH]c2=O)cc1OC	i	105	i	0	0	x	x	x	x
CCOc1ccc(CNc2ccc3c(c2)nc(C)n3C)cc1	i	96	i	2	-3	x	x	x	x
O=C(c1ccco1)N1CCN(CC(O)COc2ccc3oc4ccccc4c3c2)CC1 (stereo unspecified)	i	95	25*	-2	-2	21%*	i	-1.1	0
COc1ccc(NC(=O)CNc2ccc(OC)c(S(=O)(=O)N3CCOCC3)c2)cc1	x	99	x	-3	-3	x	x	x	x
COc1cc2c(cc1OC)CN(C1CCC(C(C)(C)C)CC1)CC2 (stereo unspecified)	i	93	x	-1	0	x	x	x	x
CN(C)c1ccc(-c2noc(C3CCN(S(=O)(=O)c4cccc(Cl)c4)CC3)n2)cc1	i	98	i	-1	-2	x	x	x	x
O=C1CC(C(=O)Nc2ccccc2)N=C(N2CCCCC2)N1 (stereo unspecified)	i	107	i	0	3	i	i	-1.1	-5

Screens deposited in PubChem BioAssay by several laboratories.
